Laboratory results: ChEMBL document CHEMBL1157539, “Thousands of chemical starting points for antimalarial lead identification” (Nature, 2010)

Tests used:
Format in all cases: functional
Plasmodium falciparum [1] = assay: GSK_TCMDC: Inhibition of Plasmodium falciparum 3D7 in whole red blood cells, using parasite LDH activity as an index of growth. Test compounds present at 2uM
Plasmodium falciparum [2] = assay: GSK_TCMDC: Inhibition of Plasmodium falciparum Dd2 in whole red blood cells, using parasite LDH activity as an index of growth. Test compounds present at 2uM
HepG2 = assay: GSK_TCMDC: Percent inhibition of human HepG2 cell line. Test compounds present at 10uM.

Compound | Inhibition (Plasmodium falciparum [1]) [%] | Inhibition (Plasmodium falciparum [2]) [%] | Inhibition (HepG2) [%]
CCC(NC[C@@H](O)[C@H](Cc1ccccc1)NC(=O)c1cc(C2CCCC2)cc(N2CCCC2=O)c1)c1cccc(Cl)c1.Cl (stereo not given in full) | 100 | 97 | 7
O=C(c1cc2c(s1)-c1cccc(Cl)c1SC2)N1CCN(c2ccncc2)CC1 | 94 | 36 | 45
CC(C)CCN1CCC(Oc2ccc(NC(=O)c3ccccc3)cc2Cl)CC1.O=C(O)C(F)(F)F | 87 | 88 | 17
O=C(NCC1CN(Cc2ccc(N3CCCC3)o2)CCCO1)c1ccc2c(c1)OCO2.O=CO (stereo not given) | 83 | 70 | 0
Cl.O=C(NC1CCC(N2CCN(c3cccc4[nH]ccc34)CC2)CC1)c1cc2cccnc2[nH]1 (stereo not given) | 99 | 85 | 9
O=C(Nc1ccc(CN2CCOCC2)cc1)c1ccc(-c2ccc(Br)cc2)o1 | 92 | 0 | 3
Br.Oc1ccc(CCNCCCCCCNCCc2ccc(Cl)c3ccccc23)cc1O | 99 | 1 | 22
Cc1nc2sccn2c1C(=O)NCCc1ccccc1Cl | 96 | 1 | 6
CCCNCc1ccc(-c2ccc(CN(Cc3cnc(C)cn3)C(=O)CC#N)cc2)nc1.O=C(O)C(F)(F)F | 92 | 0 | 4
CC(C)(C)COC(=O)c1ccc(NC(=O)N[C@@H](Cc2ccc(O)cc2)C(=O)NC2CCN(Cc3ccc(O)cc3)C2)cc1.O=C(O)C(F)(F)F (stereo not given in full) | 94 | 21 | 3
O=C(N[C@@H](CC1CCCCC1)C(=O)NC1CCCCCC1)c1ccc(O)c(-c2ccc(Cl)c(Cl)c2)c1 | 99 | 100 | 0
CCN1CCN(CC(O)CNC(=O)Nc2ccc(Cl)cc2)CC1.O=C(O)C(F)(F)F (stereo not given) | 100 | 99 | 29
COc1cccc2cc(C(=O)N[C@@H](CC(C)C)C(=O)NC(/C=N/NC(=O)c3ccccc3)CCc3ccccc3)oc12 (stereo not given in full) | 88 | 73 | 8
CCOC(=O)CCCOc1cc(Cc2cnc(N)nc2N)cc(OC)c1OC | 97 | 3 | 12
CC1CN(c2ccc3occ(C(=O)Nc4ccc(-c5ccncc5)c(Cl)c4)c3c2)CC(C)N1C.Cl (stereo not given) | 100 | 96 | 14
CCCCCN1CCCN(Cc2cccc(NC(=O)c3ccc4ccccc4c3)c2)CC1.O=C(O)C(F)(F)F | 86 | 16 | 27
Cc1cc2ccccc2n1CC(=O)N1CC(C(=O)N2CCCCC2)Oc2ccccc21 (stereo not given) | 99 | 77 | 0
Cc1cc(F)ccc1-c1nc(NCCCNCCc2ccccc2)nc2c1ccc(=O)n2-c1c(F)cccc1F.O=C(O)C(F)(F)F | 100 | 100 | 36
CC1CN(Cc2cccc(C#N)c2)CCN1c1ccc(NC(=O)c2cccs2)cc1.O=C(O)C(F)(F)F (stereo not given) | 94 | 93 | 4
COC(=O)Cn1c(C2CCN(CC3CCC(NC(=O)/C=C/c4ccc(Cl)c(Cl)c4)CC3)CC2)nc2ccccc21 (stereo not given) | 95 | 17 | 12

Compound | Inhibition (Plasmodium falciparum [1]) [%] | Inhibition (Plasmodium falciparum [2]) [%] | Inhibition (HepG2) [%]
CCc1ccc(CN2CCC(NC(=O)c3ccc(-c4ccccc4F)s3)CC2)cc1.O=C(O)C(F)(F)F | 80 | 12 | 35
CC(Oc1ccc(C(=O)c2ccc(F)cc2)cc1)C(=O)N1CCc2ccccc21 (stereo not given) | 95 | 95 | 9
Cc1cc2nc(-c3ccc(OCC(=O)NCc4cccc(C(F)(F)F)c4)cc3)[nH]c2cc1C | 94 | 1 | 4
O=C(Nc1cccc(F)c1)N(Cc1ccc(-c2ccc(CN3CCNCC3)cc2)cc1)C1CCN(Cc2ccccc2)CC1.O=C(O)C(F)(F)F | 100 | 53 | 18
COc1ccc(S(=O)(=O)N(CCCN2CCN(C)CC2)Cc2csc(-c3ccc(CNCc4ccccc4)cc3)n2)cc1.O=C(O)C(F)(F)F | 88 | 86 | 10
CC(Cc1ccc(OCc2ccccc2)cc1)Nc1nc(O)c2ccccc2n1.Cl (stereo not given) | 98 | 96 | 2
CCCCCCN1CCCN(Cc2ccc(C(=O)Nc3ccc(F)c(F)c3)cc2)CC1.O=C(O)C(F)(F)F | 84 | 48 | 50
COc1ccc2ccccc2c1CCCCN1CCN(CC(c2ccc(F)cc2)N2CCN(C(C)C)CC2)CC1.Cl (stereo not given) | 100 | 83 | 92
COc1ccc2nccc([C@@H](O)CN3CCC(NCc4ccc5c(c4)oc(=S)n5C)CC3)c2c1.O=C(O)/C=C/C(=O)O | 100 | 68 | 14
O=C(Nc1ccc(N2CCN(Cc3ccccc3Cl)CC2)cc1)c1ccc([N+](=O)[O-])o1 | 91 | 67 | 100
COc1cccc(-c2cnc(N)c(-c3nc4ccc(F)cc4[nH]3)c2)c1.Cl | 97 | 43 | 47
CC(=O)Nc1ccc(C(=O)Nc2cccc(-c3ccc(-c4nc5cc(C(F)(F)F)ccc5[nH]4)s3)c2)cn1 | 100 | 98 | 42
O=C(NC1CCCC1)c1cc2c(=O)n3ccccc3nc2[nH]/c1=N/CCc1ccccc1 | 100 | 61 | 19
CN(C)CCCc1cc(NC(=O)Nc2cccc(Cl)c2Cl)ccc1I.Cl | 100 | 45 | 12
N#Cc1cccc(NC(=O)C2=C(CCc3ccc4c(c3)OCO4)NC(=O)NC2c2cccc(C#N)c2)c1 (stereo not given) | 96 | 47 | 3
Cl.Clc1ccc(C2CCN(CCCOc3ccc4c(c3)CCNCC4)CC2)cc1 | 98 | 28 | 93
O=C(NCc1ccc(F)cc1)Nc1ccc(-c2cccc(-c3nc4cc(C(F)(F)F)ccc4[nH]3)c2)cc1 | 100 | 92 | 41
COc1ccc2nccc([C@@H](O)CN3CCC(NC(=O)c4ccc(Cl)c(OC)c4)CC3)c2c1 | 87 | 28 | 26
O=C(Nc1ccc(Cl)cc1)Nc1cccc(-c2cccc(-c3nc4cc(F)ccc4[nH]3)c2)c1 | 100 | 84 | 79
CN(C)Cc1ccc(-c2cc3c(Nc4ccc(OCc5cccc(F)c5)c(Cl)c4)ncnc3s2)[nH]1 | 100 | 84 | 8

Compound | Inhibition (Plasmodium falciparum [1]) [%] | Inhibition (Plasmodium falciparum [2]) [%] | Inhibition (HepG2) [%]
O=C(Nc1ccc2nc3n(c(=O)c2c1)CCCCC3)C(=O)N1CCC(Cc2ccccc2)CC1 | 91 | 70 | 12
COc1ccc2nccc(N3CCC(SCCNCc4ccc5c(n4)NC(=O)CO5)C3)c2n1.Cl (stereo not given) | 100 | 9 | 30
CNCc1ccc(-c2cccc(CNCc3ccc(-c4ccccc4)cc3)c2)c(C(=O)OC)c1.O=C(O)C(F)(F)F | 92 | 19 | 25
CCc1cccc(OCC2CCCN(c3ccc(C(=O)NC4CC4)cn3)C2)c1 (stereo not given) | 94 | 73 | 0
Cc1cnc(-c2ccc(NC(=O)N3CCc4cc5nccc(N6CCN7CCC[C@H]7C6)c5cc43)c3ccccc23)o1.Cl | 100 | 45 | 12
CC(C)CCN1CCCN(Cc2ccc(C(=O)Nc3ccc(Cl)cc3)cc2)CC1.O=C(O)C(F)(F)F | 94 | 15 | 46
CCN(CC)CCCN(CCCN(CC)CC)c1cc(C)nc(Nc2ccc(Cl)cc2)n1.O=C(O)C(=O)O | 100 | 7 | 11
Nc1nccc2ccc(-c3ccc4nccn4c3)cc12.O=C(O)C(F)(F)F | 100 | 100 | 15
CN(C)CC(=O)Nc1ccc(-c2ccc3ccnc(N)c3c2)cc1.O=C(O)C(F)(F)F | 100 | 99 | 69
O=C(Nc1ccon1)c1cc(-c2cccnc2)nc2ccc(Cl)cc12 | 98 | 76 | 0
CC(C)(C)CCOC(=O)N1CCc2c(cc(O)c(O)c2Cl)C(c2ccc(O)cc2)C1 (stereo not given) | 97 | 95 | 2
COc1ccc(-c2nonc2NC(=O)c2ccc(OC(C)C)cc2)cc1OC | 100 | 99 | 11
CCCCCCC(N)c1ccc(OCCCOc2ccc(C(N)CCCCCC)cc2)cc1.Cl (stereo not given) | 88 | 70 | 100
O=C(Nc1ccc(C(F)(F)F)cc1)c1cc(Br)cnc1NCCCn1ccnc1 | 99 | 98 | 32
Nc1nc(N)c2c(ccc3c2ccn3CCCF)n1 | 94 | 0 | 61
COc1ccc2nccc([C@@H](O)CN3CCC(NC(=O)c4cccc(-c5cc(C)no5)c4)CC3)c2c1 | 93 | 89 | 19
Cc1cccc(C(=O)N2CCN(Cc3cccc(NC(=O)c4cccs4)c3)CC2)c1.O=C(O)C(F)(F)F | 95 | 95 | 5
CN(C)CCOc1ccc(-c2cc(-c3ccncc3)c(-c3ccc(Cl)c(O)c3)o2)cc1.Cl | 99 | 93 | 0
COc1ccc(C(C(=O)NC2CCN(C[C@H](O)c3ccnc4ccc(OC)cc34)CC2)N2CCN(c3ccc([N+](=O)[O-])cc3)CC2)cc1 (stereo not given in full) | 99 | 80 | 17
CCCc1ccccc1OCC(O)CN(C1CCCC1)C1CCCC1.Cl (stereo not given) | 97 | 97 | 49
